# Measured values published in PubChem BioAssay (NCATS).
# Results filed as inconclusive are left out. Active and inactive are the calls of the source. Calls follow the shape of the dose curve; as a rule, active = well fitted curve in the direction sought with a large enough effect; inconclusive = small, poorly fitted or top-dose-only effect, or another doubt; inactive = no such curve, though single readings can be large or run the other way.
# Experiments:
# [1] = target: Nuclear receptor subfamily 1 group I member 2 (Homo sapiens) (UniProt O75469); assay: Dual reporter qHTS for antagonist of Pregnane X Receptor (hPXR) against the NCATS DSHEA and TCM libraries: Luminescence Readout (AID 1920060); conditions: hPXR dual reporter cells, luciferase luminescence, antagonist mode; series mostly up to 40 µM;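 also: HepG2 cells carrying hPXR luciferase reporter stimulated with rifampicin at 2 µM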
# Procedure, shortened: (§1)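 hPXR-Luc HepG2 cells exposed 24 h at 37 C to compounds with 2 uM rifampicin in antagonist mode; luciferase luminescence measured by ONE-Glo, with CellTiter-Fluor viability read beforehand.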
# [2] = Dual reporter qHTS for antagonist of Pregnane X Receptor (hPXR) against the NCATS DSHEA and TCM libraries: Fluorescence Readout (AID 1920061); conditions: PXR dual reporter cells, antagonist mode; series mostly up to 40 µM
# Procedure, shortened: as §1
# Chain of Nuclear receptor subfamily 1 group I member 2 (Homo sapiens) (O75469 whole entry, looked up): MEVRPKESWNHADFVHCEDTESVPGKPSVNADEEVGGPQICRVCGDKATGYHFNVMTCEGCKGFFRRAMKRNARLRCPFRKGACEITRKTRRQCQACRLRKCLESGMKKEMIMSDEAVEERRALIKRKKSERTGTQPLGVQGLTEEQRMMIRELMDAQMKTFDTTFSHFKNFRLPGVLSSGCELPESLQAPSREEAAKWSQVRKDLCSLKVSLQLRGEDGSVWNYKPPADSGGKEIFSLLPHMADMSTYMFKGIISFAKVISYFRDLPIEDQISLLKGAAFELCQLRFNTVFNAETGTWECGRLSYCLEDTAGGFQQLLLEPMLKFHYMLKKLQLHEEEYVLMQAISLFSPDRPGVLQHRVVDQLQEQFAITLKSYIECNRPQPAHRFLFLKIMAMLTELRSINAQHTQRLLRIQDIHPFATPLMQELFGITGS
structure (smiles),measurement,setting,value
C[C@H]1[C@H](C)CC[C@]2(C(=O)O)CC[C@]3(C)C(=CC[C@@H]4[C@@]5(C)CC[C@H](O)C(C)(C)[C@@H]5CC[C@]43C)[C@H]12,outcome,[1],inactive
same,outcome,[2],inactive
